This passage reports INHIBITION results from ChEMBL document CHEMBL4513216, “Probing the Open Global Health Chemical Diversity Library for Multistage-Active Starting Points for Next-Generation Antimalarials” (ACS Infect Dis, 2020).

The campaign covered roughly 69,000 compounds. About 8,600 (12%) showed an effect of 50% or more. Many of the other results were omitted from the sample, so strong results are more common in it than they were.

The assay has as its system Plasmodium berghei. Description: Screen against P. berghei liver stage (PbLuc), transformed with Luciferase, at 10uM. The assay is classed as functional, HepG2. Particulars: tested at 10 uM.
For the compound `CN(C)c1cc(CNC(=O)c2cn(-c3ccc(F)cc3)nn2)ccn1`, the INHIBITION amounted to 70.6%. Next, `CC1(C)Cc2nc(C(C)(C)C)ncc2C(NC(=O)Cc2nnn[nH]2)C1` (centres undefined): -0.71%. To `Cc1nc(CN2CCO[C@@H]3CN(C(=O)NC(C)C)CC[C@@H]3C2)cs1` belongs 36.4%; to `O=C1OCCN1CC(=O)N1C[C@@H]2CC[C@H]1CN(C(=O)c1cccnc1)C2`, 29.6%; to `Cc1ncc(S(C)(=O)=O)c(N(C)CCCc2cnn(C)c2)n1`, 29.1%. Next, `CNC(=O)N1CCC2(CC1)c1ncc(-c3cccc(F)c3)n1CCN2C`: 63.3%; `O=C(c1ccccn1)N1CCC(c2nc(O)cc(-c3ccncc3)n2)C1` (centres undefined): 19.6%. Regarding `CC(C)N(C)[C@@H]1CCN(Cc2nccs2)[C@H]1Cc1ccncc1`, the INHIBITION was determined as 24.6%. Next, `CN(Cc1cnn(C)c1)S(=O)(=O)N1CCCC1c1ccco1` (centres undefined): 52.2%. Next, `Cc1noc(C)c1CN1C[C@@H]2COC[C@H](C(=O)N3CCCCO3)[C@@H]2C1`: 50.6%; `CC(C)N(C)Cc1cnc2n1CCN(CCc1ccccc1)C2`: 8.47%. As for `CCCc1ccc(C(=O)N2CCc3c(nc(N(C)C)[nH]c3=O)C2)cc1`, the INHIBITION is given as 23.3%.

For the compound `CCCn1c(NC(=O)CNC(=O)OCC)nc2ccccc21`, the INHIBITION turned out to be -3.74%. To `O=C(CCc1ccncc1)N1CCc2cc(Cl)cc(Cl)c2C1` belongs 49.7%.

`CN(Cc1cccc(C(N)=O)c1)c1ncc(C(N)=O)cc1Cl`: the INHIBITION turned out to be 49.1%. For `CN(C)c1cc(C2CCCN2C(=O)c2noc3c2CCCC3)ccn1` (centres undefined), the INHIBITION worked out at -13.2%.

Take `O=C(Cc1cccs1)NS(=O)(=O)c1cccc2cnccc12`: the INHIBITION is 36.3%. In the case of `Cc1cccc(-c2noc(CN3CCn4c(nnc4C4CC4)C3)n2)c1`, the INHIBITION is recorded as -14.8%.

For `Cc1csc2nc3n(c(=O)c12)CCN(Cc1c[nH]cn1)CC3`, the INHIBITION came to 17.1%. As for `CN1CCc2nnc(C3CCCN3S(=O)(=O)c3ccc(F)cc3)n2CC1` (centres undefined), the INHIBITION is reported as -9.08%. Next, `CC(=O)c1ccc(OCC(=O)c2cccn2C)cc1`: -175%. Take `COc1ccc(CN2CCC(C(N)=O)C2)c(Br)c1OC` (centres undefined): the INHIBITION stood at -0.87%.

For the compound `Cc1occc(=O)c1OCc1noc(C(=O)NCC2CC2)n1`, the INHIBITION is listed as 33.5%. Take `CC(C)(C)c1n[nH]c(C2CN(C(=O)c3csnn3)CCO2)n1` (centres undefined): the INHIBITION was determined as 11.1%.

As for `COc1cc(CNC(C)Cn2cccn2)cc(Cl)c1OC` (centres undefined), the INHIBITION is given as -3.7%. Consider `Cc1ccc(N(CCC#N)C(=O)CN2CCCC2c2cccs2)cc1` (centres undefined), for which the INHIBITION is -3.48%.

In the case of `Fc1cccc(Cl)c1CNCc1ccccn1`, the INHIBITION is on record as 10.7%. Next, `COC(=O)c1ccc(N(C(=O)c2ccncc2)C(C)C)c(C)c1`: 7.18%. In the case of `O=C(NCCNc1ncccn1)N1CCCC1c1ccncc1` (centres undefined), the INHIBITION is 11.8%. As to `CC(C)CC(C)N(C)C(=O)CCn1cccn1` (centres undefined), the INHIBITION was determined as 64%.

Consider `Cc1cc(N(Cc2cccs2)C2CC2)n2nc(C(F)(F)F)nc2n1`, for which the INHIBITION worked out at 26.6%. Take `N#Cc1cccc(NC(=O)N[C@H](CO)c2ccccc2)c1`: the INHIBITION is listed as 18.5%. To `CCCS(=O)(=O)N1CCCC(c2nc(-c3ccccc3)c[nH]2)C1` (centres undefined) belongs 44.4%.

For `Cc1nn(C)c(N(C)C)c1CNCCC(=O)NC1CCCC1`, the INHIBITION turned out to be 64.8%. For `Cc1nc2cc(O)nn2c(C)c1CCC(=O)N(C)CCC(C)C`, the INHIBITION was -57.5%. To `CNC(=O)c1ccc(OC)c(NCc2ncc(-c3cccs3)o2)c1` belongs 61.1%; to `Fc1ccc(CN2CCCC(c3cc4ncccc4[nH]3)C2)cc1` (centres undefined), 85.65%. Next, `CC(C)CCN1CCCC12Cc1ccccc1CNC2=O` (centres undefined): 14.3%; `Cc1cccc(C(=O)NC2CCN(c3cnn(C)c3)C2=O)c1C` (centres undefined): 30.5%; `O=C1[C@H]2CN(C(=O)[C@H]3CCCO3)C[C@H]2CN1CCN1CCCC1`: 1.34%. As for `Cc1cc(C2CCCN(CCCS(C)(=O)=O)C2)n[nH]1` (centres undefined), the INHIBITION is 11.9%.

Regarding `CCOc1cccc(CNCc2ccc(NC(=O)NC(C)C)cc2)c1`, the INHIBITION was found to be -18%. To `Cc1ccc(-c2ncc(C(=O)N3CCC[C@H](N)C3)c(O)n2)cc1` belongs 42.2%; to `CCNC(=O)C1CCN(Cc2ccc(C(=O)Nc3cnns3)cc2)C1` (centres undefined), 12.2%. For `CNC(=O)Cc1ccc(NC(=O)NCc2ncc(C)s2)cc1`, the INHIBITION is given as 64%. To `CN(Cc1ccc(F)cc1)[C@@H]1CN(S(C)(=O)=O)C[C@H]1O` belongs 14.12%; to `CCCc1cc(C(=O)N(Cc2cccnc2)C2CCCCC2)[nH]n1`, -9.87%.

In the case of `Cc1cccc(CN2CCc3ncnc(N4CCN(C)CC4)c3CC2)n1`, the INHIBITION is given as -110%.

Take `CCc1cnc(C)nc1N1CCN(C(N)=O)CC1`: the INHIBITION is 46.1%. Next, `CSc1ccc(-c2nc(CN3CCC(C(N)=O)CC3)c(C)o2)cc1`: -10.2375%; `c1ccc2c(N3CCOC(Cn4cccn4)C3)ncnc2c1` (centres undefined): 4.48%. Turning to `O=C(c1ccccc1)N1CCCn2c(CN3CCCCC3)nnc2C1`, the INHIBITION is on record as 50.9%. Turning to `CCNC(=O)N1CCC(Cc2cccc(C(N)=O)c2)C1` (centres undefined), the INHIBITION was 10.7%. With `Cc1cc(C)nc(NC2CCc3nc(C)nn3C2)n1` (centres undefined), the INHIBITION was -12.1%.
